Reference: the supplement of paper PMC9492666
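Also: breast cancer cell viability read out with the CCK-8 kit after co-treatment of each compound with the ferroptosis inducer RSL3.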

Each compound was assayed on MDA-MB-231 (assay: relative cell viability, compound + RSL3, vs DMSO (fraction of DMSO control); higher = less growth inhibition). Settings: 72 h.
`CC(C)(C)N1C(=O)C(Nc2ccc(N3CCCCC3)cc2)=C(c2ccccc2)S1(=O)=O` + COC(=O)c1ccc([C@H]2c3[nH]c4ccccc4c3C[C@H](C(=O)OC)N2C(=O)CCl)cc1 [RSL3] gave a relative cell viability of 0.69. For `COc1ccc(-c2cc(=O)c3c(O)c(OC)c(OC)c(OC)c3o2)cc1OC` + COC(=O)c1ccc([C@H]2c3[nH]c4ccccc4c3C[C@H](C(=O)OC)N2C(=O)CCl)cc1 [RSL3], the relative cell viability was 0.501. For `Cc1ccc(CN(CC(O)COc2cccc3[nH]ccc23)C(C)(C)C)cc1` (configuration not stated) + COC(=O)c1ccc([C@H]2c3[nH]c4ccccc4c3C[C@H](C(=O)OC)N2C(=O)CCl)cc1 [RSL3], the relative cell viability was 0.804. Compound `CCN(CC)c1ccc(C=NNC(=O)c2ccncc2)c(O)c1` + COC(=O)c1ccc([C@H]2c3[nH]c4ccccc4c3C[C@H](C(=O)OC)N2C(=O)CCl)cc1 [RSL3] has a relative cell viability of 0.611. In the case of `COP(=O)(OC)OC(c1ccc(Cl)cc1)P(=O)(OC)OC` (configuration not stated) [Mifobate] + COC(=O)c1ccc([C@H]2c3[nH]c4ccccc4c3C[C@H](C(=O)OC)N2C(=O)CCl)cc1 [RSL3], the relative cell viability is reported as 0.669. `CCNC1(C(N)=O)CCN(c2ncnc3c2nc(-c2ccccc2Cl)n3-c2ccc(Cl)cc2)CC1` [Otenabant] + COC(=O)c1ccc([C@H]2c3[nH]c4ccccc4c3C[C@H](C(=O)OC)N2C(=O)CCl)cc1 [RSL3] gave a relative cell viability of 0.39. `CC(C)=CCC(O)C1=CC(=O)c2c(O)ccc(O)c2C1=O` (single isomer, unassigned; (+)) [(+)-Shikonin] + COC(=O)c1ccc([C@H]2c3[nH]c4ccccc4c3C[C@H](C(=O)OC)N2C(=O)CCl)cc1 [RSL3] gave a relative cell viability of 0.132.
